Compound activity deposited in PubChem BioAssay by several laboratories.
Rows were chosen to be rich in hits. Some 3.3% of all compounds tested hit in one or more screens of this group.
MBD2 DNA inh: inhibitors of MBD2 binding to methylated DNA, primary screen, biochemical, TR-FRET, DNA-binding domain, human; 0.31% of 370,000 active; AID 686964, 2013; Methyl-CpG-binding domain protein 2 (Homo sapiens), Q9UBB5; MBD2 binding to methylated oligonucleotide; inhibition, % at 4.4 µM; in the data active means inhibition above about 13%
Target sequence (Q9UBB5 whole entry, looked up, the tested form may be a part): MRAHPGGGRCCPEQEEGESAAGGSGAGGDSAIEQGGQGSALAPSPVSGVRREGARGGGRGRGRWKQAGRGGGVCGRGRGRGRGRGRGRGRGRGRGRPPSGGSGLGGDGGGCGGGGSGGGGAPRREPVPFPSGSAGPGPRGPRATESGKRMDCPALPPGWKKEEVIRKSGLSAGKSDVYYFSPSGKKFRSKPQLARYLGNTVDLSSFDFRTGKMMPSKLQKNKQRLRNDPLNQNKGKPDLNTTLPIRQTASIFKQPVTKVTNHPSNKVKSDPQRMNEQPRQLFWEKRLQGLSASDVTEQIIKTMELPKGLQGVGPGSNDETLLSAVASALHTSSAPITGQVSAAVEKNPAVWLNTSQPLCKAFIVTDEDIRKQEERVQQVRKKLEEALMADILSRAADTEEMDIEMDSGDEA
UHRF1 binding: UHRF1 methylated DNA binding inhibitors, primary screen, counter-screen for MBD2 inhibitor project, biochemical, TR-FRET, human UHRF1, single concentration; E3 ubiquitin-protein ligase UHRF1 (Homo sapiens), Q96T88; 0.75% of 370,000 active; inhibition, % at 4.4 µM; UHRF1 binding to methylated oligo; AID 687016, 2013; in the data active means inhibition above about 21%;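 further: UHRF1 SRA domain binding a hemimethylated CpG hairpin DNA probe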
PfGluPho inh: PfG6PD enzyme inhibitors, primary screen, biochemical, fluorescence intensity, uHTS. glucose-6-phosphate dehydrogenase-6-phosphogluconolactonase (Plasmodium falciparum 3D7). PfGluPho enzyme, NADPH resazurin-diaphorase fluorescence. inhibition, % at 20 µM. 0.78% of 350,000 active. AID 504690, 2011;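 active means inhibition reaching at least a set limit at 20 µM in the primary screen, cut at about 59% in these data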
PfM18AAP inh-1: PfM18AAP inhibitors, malaria aminopeptidase, primary screen, biochemical, QFRET, recombinant enzyme; M18 aspartyl aminopeptidase (Plasmodium falciparum 3D7); H-Glu-NHMec fluorogenic cleavage; inhibition, % at 7.35 µM; 1.2% of 290,000 active;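 active means inhibition above the campaign mean inhibition over all tested compounds plus 3 SD, cut at about 28% in these data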
PRMT1 FP inh: PRMT1 methyltransferase inhibitors, primary screen, biochemical, fluorescence polarization; 1.3% of 370,000 active; recombinant PRMT1, activity-based probe fluorescence polarization; inhibition, % at 2.79 µM; AID 652257, 2013;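 active means inhibition above about 21% made by adding two undisclosed values, limit read from the data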
PfM18AAP inh-2: PfM18AAP inhibitors, malaria aminopeptidase, confirmation, biochemical, QFRET, recombinant enzyme, triplicate; shares compounds with PfM18AAP inh-1; H-Glu-NHMec fluorogenic cleavage; inhibition, % at 7.35 µM; 28% of 2,400 active;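 active means mean inhibition over replicate wells above the hit cutoff set for the earlier primary screen, cut at about 29% in these data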
CTSL1 counter: cathepsin L1 inhibitors, retest, confirmation, counter-screen for PFM18AAP inhibitor project, biochemical, QFRET, triplicate | inhibition, % at 5.96 µM | purified cathepsin L1, Z-Leu-Arg-MCA fluorescence | 2,400 tested, under 10 active | shares compounds with PfM18AAP inh-1;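 active means average inhibition across replicates above the hit cutoff set in the earlier primary screen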
PfG6PD confirm: PfG6PD inhibitors, hit retest, confirmation, biochemical, fluorescence intensity, single concentration; shares compounds with PfGluPho inh; inhibition, % at 20 µM; 34% of 2,400 active; recombinant PfGluPho, NADPH-diaphorase-resazurin fluorescence;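 active means inhibition of at least 50% at 20 µM in any single replicate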
Diaph ctr 10uM: diaphorase inhibitors and chemical oxidizers, confirmation, counter-screen for P. falciparum G6PD inhibitor project, biochemical, fluorescence intensity, 10 µM NADPH; shares compounds with PfGluPho inh; diaphorase-coupled resazurin reduction, NADPH 10 uM; inhibition, % at 20 µM; 39% of 820 active; AID 504862, 2011;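 active means average inhibition reaching 50% or more with the compound at 20 µM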;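 further: resorufin red fluorescence formed as diaphorase reduces resazurin using NADPH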
Diaphorase 30uM: diaphorase inhibitors and chemical oxidizers, confirmation, counter-screen for P. falciparum G6PD inhibitor project, biochemical, fluorescence intensity, 30 µM NADPH. shares compounds with PfGluPho inh. Diaphorase/resazurin coupled assay, resorufin fluorescence. inhibition, % at 20 µM. 29% of 820 active. AID 504863, 2011;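 active means inhibition averaging 50% or more, tested at 20 µM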
PRMT1 inh conf: PRMT1 methyltransferase inhibitors, confirmation, biochemical, fluorescence polarization, triplicate; shares compounds with PRMT1 FP inh; recombinant His-PRMT1, activity-based probe fluorescence polarization; inhibition, % at 2.79 µM; 42% of 3,300 active;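 active means mean inhibition across replicates above the hit cutoff derived for the earlier primary screen, cut at about 22% in these data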
A number is an active result; . = inactive; / = no result given.

SMILES	MBD2 DNA inh	UHRF1 binding	PfGluPho inh	PfM18AAP inh-1	PRMT1 FP inh	PfM18AAP inh-2	CTSL1 counter	PfG6PD confirm	PRMT1 inh conf	others
Cc1ccc(NC(=O)NN2CCOCC2)cc1	.	.	.	.	.	/	/	/	/
Oc1ccc(N2CCN(c3ncnc4sc(-c5ccccc5)cc34)CC2)cc1	.	.	72	44	32	.	.	.	.
CCOC(=O)c1ccc(CC(=O)c2oc3cc(O)ccc3c2C)o1	.	.	.	.	.	/	/	/	/
O=C(CSc1cccc[n+]1[O-])Nc1cc(Cl)ccc1[N+](=O)[O-]	.	.	.	/	.	/	/	/	/
N#Cc1c(-c2cccnc2)c2c([nH]c1=S)CCCC2	.	.	.	33	45	51	.	/	32
O=C(Nn1c(O)c(C=C2N=c3ccccc3=N2)sc1=S)c1ccccc1	.	.	.	56	49	.	.	/	.
O=C(CNC(=O)c1cccs1)NCC(=O)OCC(=O)c1ccc([N+](=O)[O-])cc1	.	.	67.1	46.2	69.6	.	.	62.9	40.7	Diaph ctr 10uM=.;Diaphorase 30uM=.
Cc1cc(C)c2c(=O)n(CC(=O)N3CCC(N4CCCCC4)CC3)sc2n1	.	.	80	43	78	.	.	63	.	Diaph ctr 10uM=.;Diaphorase 30uM=.
CCN(C(=O)CN1CCN(c2ccc(O)cc2)CC1)c1c(N)n(Cc2ccccc2)c(=O)[nH]c1=O	.	.	73	35	27	.	.	.	.
Cc1ccc(S(=O)(=O)N2CCN(C(=O)C(F)(F)F)C2c2ccc(N(C)C)cc2)cc1 (stereo not drawn)	.	.	.	.	.	/	/	/	/
Nc1c(C(=O)Nc2ccc(Cl)cc2)sc2nc(N3CCOCC3)c3c(c12)CCCC3	.	.	.	42	30	.	.	/	46
COc1ccc(/C=N/n2c(-c3ccccc3)n[nH]c2=S)cc1	.	.	.	.	.	/	/	/	/
CN1CCN(C(=S)c2ccc(N(C)C)cc2)CC1	.	.	.	40	43	.	.	/	43
CCOC(=O)c1c(C)oc2c(CC(=O)c3ccccc3)c(Cl)c(O)c(O)c12	.	.	.	44.6	27.3	.	.	/	.
O=C(OCC#CCSc1nnc(-c2cccc3ccccc23)o1)c1cccc(C(F)(F)F)c1	.	.	/	/	.	/	/	/	/
c1ccc(-c2nnnn2-c2ccccc2)cc1	.	.	.	.	.	/	/	/	/
OCCCc1nc2n(n1)C(c1cccs1)C=C(c1ccc(Br)cc1)N2 (stereo not drawn)	/	/	/	.	/	/	/	/	/
O=C(Nc1ccc(C(=O)O)cc1)/C(=C\c1ccco1)NC(=O)c1ccco1	.	.	.	32.3	46.8	.	.	/	.
O=[N+]([O-])c1ccc(N/N=C/c2ccc(O)c(O)c2O)c(S(=O)(=O)N2CCOCC2)c1	.	.	66	37	35	.	.	62	56	Diaph ctr 10uM=.;Diaphorase 30uM=.
COc1cccc(C(=O)N[C@H](C(=O)N2CCC[C@H]2C(=O)NCCc2ccccc2Cl)c2ccccc2)c1	.	.	/	/	.	/	/	/	/
Cn1c(=O)[nH]c(=O)c2c1nc(SCCN1CCCCC1)n2CCCc1ccccc1	.	.	76.8	54.6	57.2	.	.	62.7	45.5	Diaph ctr 10uM=.;Diaphorase 30uM=.
CCCNC(=O)c1ccc2c(=O)c(O)c(-c3ccc(Cl)c([N+](=O)[O-])c3)[nH]c2c1	.	.	.	/	.	/	/	/	/
CCN(CC)c1ccc(N)cc1S(=O)(=O)Nc1ccc(OC)cc1	.	.	.	.	.	/	/	/	/
CCC(C)[C@H](NC(=O)[C@@H]1CSC2c3ccccc3C(=O)N21)C(=O)N1CCCCC1 (stereo partly drawn)	.	.	.	.	.	/	/	/	/
CC(=O)Nc1ccc(/C=C2/Sc3ccccc3C2=O)cc1	/	/	.	.	/	/	/	/	/
SMILES	MBD2 DNA inh	UHRF1 binding	PfGluPho inh	PfM18AAP inh-1	PRMT1 FP inh	PfM18AAP inh-2	CTSL1 counter	PfG6PD confirm	PRMT1 inh conf	others
COC(=O)c1cc2c(c3c4cc(OC)ccc4n(S(=O)(=O)c4cccc(C)c4)c13)C(=O)N(Cc1ccccc1OC)C2	.	.	/	/	.	/	/	/	/
CN(CCO)c1nc(N)c2c(N)nc3c(c2c1C#N)CC(=O)N3C1CCCC1	/	/	/	.	/	/	/	/	/
CCn1c(C)[n+](CCCS(=O)(=O)[O-])c2cc(Cl)c(Cl)cc21	.	.	.	.	.	/	/	/	/
Cc1cc(=O)[nH]c(SCC(=O)Nc2nc(-c3ccccc3)cs2)n1	.	.	.	.	.	/	/	/	/
COC(=O)[C@]12C[C@H](CC(=O)NCC34CC5CC(CC(C5)C3)C4)C(=O)N(CCc3ccc(OC)c(OC)c3)C1=C[C@H](COCc1ccccc1)O[C@@H]2C	.	.	/	/	.	/	/	/	/
CCN1CCN(C(=S)c2ccc(Br)cc2)CC1	.	.	.	40	36	.	.	/	35
O=C(NC1CCC(O)CC1)c1ccc(-c2ccc([N+](=O)[O-])cc2)o1 (stereo not drawn)	.	.	.	33	36	.	.	/	.
Cc1cc(C)cc(OCC(=O)Nc2nc(-c3cccnc3)cs2)c1	.	.	.	44	35	.	.	/	.
Cc1ccc(N2CC(C(=O)OCC(=O)c3ccc([N+](=O)[O-])cc3)CC2=O)cc1 (stereo not drawn)	.	.	60.2	37.7	29.3	.	.	57.1	48.0	Diaph ctr 10uM=.;Diaphorase 30uM=.
Cc1cc(C)n2nc(C(=O)Nc3ccc4c(c3)OCO4)nc2n1	.	.	.	.	.	/	/	/	/
Cc1ccc(C(=O)Cn2nnc(-c3cccs3)n2)cc1	.	.	.	.	.	/	/	/	/
COc1ccc(OC)c(-c2csc(NC(=O)Cc3ccc(F)cc3)n2)c1	.	.	.	.	.	/	/	/	/
Cc1ccc(C(=O)COC(=O)COc2ccccc2C)cc1	.	.	.	.	.	/	/	/	/
